Results published in the supplement of paper PMC8728848.
The full list was thinned out, with the strongest signals kept by preference.

Columns and labels:
Experiment in all cases: glycan array binding signal (z-score within array); higher = stronger binding
Details in all cases: glycan notation: IUPAC condensed, linker removed
[1] = system: Neu5Ac(a2-3)Gal(b1-3)[Neu5Ac(a2-6)]GalNAc
How it was run: (§1)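 Negative Z-scores can be read as non-binding. The Z-score is calculated within each array and then averaged across arrays of one protein sequence at different concentrations or buffers and across linkers. Arrays, 3228 in all, were curated from the Consortium for Functional Glycomics database and kept only where the protein sequence was available.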

Man(b1-4)GlcNAc = system: Man(b1-4)GlcNAc
How it was run: as §1

MurNAc(b1-4)GlcNAc = system: MurNAc(b1-4)GlcNAc
How it was run: as §1

[2] = system: Neu5Ac(a2-3)Gal(b1-3)GlcNAc(b1-2)Man(a1-3)[GlcNAc(b1-4)][Neu5Ac(a2-3)Gal(b1-3)GlcNAc(b1-2)Man(a1-6)]Man(b1-4)GlcNAc(b1-4)GlcNAc
How it was run: as §1

[3] = system: Neu5Ac(a2-3)Gal(b1-3)GlcNAc(b1-6)GalNAc
How it was run: as §1

[4] = system: Neu5Ac(a2-3)Gal(b1-4)GlcNAc(b1-2)Man
How it was run: as §1

[5] = system: Neu5Ac(a2-3)Gal(b1-3)GlcNAc(b1-3)Gal(b1-4)GlcNAc
How it was run: as §1

[6] = system: Neu5Ac(a2-3)Gal(b1-3)GalNAc(b1-4)[Neu5Ac(a2-3)]Gal(b1-4)Glc
How it was run: as §1

[7] = system: Neu5Ac(a2-3)Gal(b1-3)GalNAc(b1-4)[Neu5Ac(a2-8)Neu5Ac(a2-3)]Gal(b1-4)Glc
How it was run: as §1

[8] = system: Neu5Ac(a2-3)Gal(b1-3)GlcNAc(b1-4)Gal(b1-4)Glc
How it was run: as §1

[9] = system: Neu5Ac(a2-3)Gal(b1-4)GlcNAc(b1-2)Man(a1-3)[GlcNAc(b1-4)][Neu5Ac(a2-3)Gal(b1-4)GlcNAc(b1-2)Man(a1-6)]Man(b1-4)GlcNAc(b1-4)GlcNAc
How it was run: as §1

[10] = system: Neu5Ac(a2-3)Gal(b1-4)GlcNAc(b1-2)Man(a1-3)[Neu5Ac(a2-6)Gal(b1-4)GlcNAc(b1-2)Man(a1-6)]Man(b1-4)GlcNAc(b1-4)GlcNAc
How it was run: as §1

[11] = system: Man(a1-3)[Man(a1-6)]Man(a1-6)[Man(a1-2)Man(a1-3)]Man(b1-4)GlcNAc(b1-4)GlcNAc
How it was run: as §1

[12] = system: Neu5Ac(a2-3)Gal(b1-3)GlcNAc(b1-3)Gal(b1-3)GlcNAc
How it was run: as §1

[13] = system: Neu5Ac(a2-3)Gal(b1-4)GlcNAc(b1-2)Man(a1-3)[Neu5Ac(a2-3)Gal(b1-4)GlcNAc(b1-2)Man(a1-6)]Man(b1-4)GlcNAc(b1-4)[Fuc(a1-6)]GlcNAc
How it was run: as §1

[14] = system: Man(a1-3)[Man(a1-6)]Man(b1-4)GlcNAc(b1-4)[Fuc(a1-6)]GlcNAc
How it was run: as §1

Man(a1-3)[Man(a1-6)]Man = system: Man(a1-3)[Man(a1-6)]Man
How it was run: as §1

[15] = system: Neu5Ac(a2-3)Gal(b1-3)GalNAc
How it was run: as §1

[16] = system: Neu5Ac(a2-3)Gal(b1-3)GlcNAc6S
How it was run: as §1

[17] = system: Neu5Ac(a2-3)Gal(b1-3)[Fuc(a1-4)]GlcNAc
How it was run: as §1

## MIC3-MAR1b (Eimeria tenella), B6VCV4
[1]
  glycan array binding signal (z-score): -0.355

## LcI (Legionella pneumophila)
Man(b1-4)GlcNAc
  glycan array binding signal (z-score): 0.079
MurNAc(b1-4)GlcNAc
  glycan array binding signal (z-score): 0.332
[2]
  glycan array binding signal (z-score): -0.429
[3]
  glycan array binding signal (z-score): 3.77
[4]
  glycan array binding signal (z-score): 2.16

## BambL (Burhholderia ambifaria), Q0B4G1
[5]
  glycan array binding signal (z-score): -0.316

## AgI/II Vhelical-GFP (Streptococcus mutans)
[6]
  glycan array binding signal (z-score): 0.244
[7]
  glycan array binding signal (z-score): -0.256
[2]
  glycan array binding signal (z-score): 1.2
[8]
  glycan array binding signal (z-score): -0.297
[9]
  glycan array binding signal (z-score): 0.396
[10]
  glycan array binding signal (z-score): -0.182

## AgI/IIC123-GFP (Streptococcus mutans)
[11]
  glycan array binding signal (z-score): -0.159
[2]
  glycan array binding signal (z-score): -0.265
[12]
  glycan array binding signal (z-score): -0.456
[13]
  glycan array binding signal (z-score): -0.442

## Epa22
[14]
  glycan array binding signal (z-score): -0.324

## Wza (Escherichia coli), P0A930
[11]
  glycan array binding signal (z-score): 0.776
Man(a1-3)[Man(a1-6)]Man
  glycan array binding signal (z-score): 1.81

## GspB (Streptococcus gordonii), Q939N5
[15]
  glycan array binding signal (z-score): 4.52
[16]
  glycan array binding signal (z-score): -0.2
[1]
  glycan array binding signal (z-score): 3.61

## SiiE (Salmonella typhimurium), A0A0H3NVH0
[5]
  glycan array binding signal (z-score): -0.888

## Actinohivin (Actinomycete K97)
[16]
  glycan array binding signal (z-score): -0.191
[17]
  glycan array binding signal (z-score): -0.196
